Test results as given in PMC11062922 (Nature Chemical Biology, 2023).
Like-named read-outs stand apart in the source and are kept apart here.

Assays:
Parameters in all cases: species or system human, MV4-11 + K-562 + COLO205 + SK-N-BE2 + OVCAR-8
CSNK1D = details: read-out: apparent Kd; compound concentrations:100 nM and 1000 nM (sheet 'Samples'); n = 1
MAPK9 = details: read-out: apparent Kd, n = 1
MARK3 = details: read-out: apparent Kd, n = 1
CDK16 = details: read-out: apparent Kd, n = 1
PRKACA = details: read-out: apparent Kd, n = 1
PRKACB = details: read-out: apparent Kd, n = 1
STK4 = details: read-out: apparent Kd, n = 1
EPHA5 = details: read-out: apparent Kd; compound concentrations: 100 nM and 1000 nM (sheet 'Samples'), CATDS: 5.66388945901121E-2; n = 1
MAPK10 = details: read-out: apparent Kd, n = 1
STK16 = details: read-out: apparent Kd, n = 1
CHEK1 = details: read-out: apparent Kd, n = 1
EPHA4 = details: read-out: apparent Kd; compound concentrations: 100 nM and 1000 nM (sheet 'Samples'), CATDS: 2.83796334007482E-2; n = 1
EPHB2 = details: read-out: apparent Kd; compound concentrations: 100 nM and 1000 nM (sheet 'Samples'), CATDS: 2.91102387203203E-2; n = 1
EPHB4 = details: read-out: apparent Kd; compound concentrations: 100 nM and 1000 nM (sheet 'Samples'), CATDS: 3.3476248277138E-2; n = 1
TNK2 = details: read-out: apparent Kd, n = 1
AURKA = details: read-out: apparent Kd; compound concentrations:100 nM and 1000 nM (sheet 'Samples'); n = 1
CAMKK2 = details: read-out: apparent Kd; compound concentrations: 100 nM and 1000 nM (sheet 'Samples'), CATDS: 1.7349658835090001E-2; n = 1
[1] = compound concentrations:100 nM and 1000 nM (sheet 'Samples')

Cc1cc(NC(=O)c2cccc(NC(=O)/C=C/CN(C)C)c2)ccc1Nc1nccc(-c2cccnc2)n1 [JNK-IN-7]
potency estimated from few doses (CSNK1D): 1190 nM | potency estimated from few doses (MAPK9; [1]): 6.45 nM

Nc1nccc(-c2ccc3c(N)n[nH]c3c2)n1 [GSK1034945A]
potency estimated from few doses (MARK3; [1]): 1040 nM

NS(=O)(=O)c1ccc(N/N=C2\C(=O)Nc3ccc(-c4cnco4)cc32)cc1 [GW276655_KCGS]
potency estimated from few doses (CDK16; [1]): 1880 nM

CC(C)(CO)CNC(=O)c1ccc2c(c1)/C(=N/Nc1ccc(S(N)(=O)=O)cc1)C(=O)N2 [GW301784X]
potency estimated from few doses (CDK16; [1]): 53 nM

Cl.Nc1nc(-c2ccc3c(c2)C(=Cc2cc(Br)c(O)c(Br)c2)C(=O)N3)cs1 [GW407323A]
potency estimated from few doses (CDK16; compound concentrations: 100 nM and 1000 nM (sheet 'Samples'), CATDS: 4.1043878899959203E-2): 464 nM

Cc1occc1-c1nc(N)c(OC[C@@H](N)Cc2c[nH]c3ccccc23)cc1-c1cc2c(C)n[nH]c2cn1 [GSK1660450B]
potency estimated from few doses (CSNK1D): 452 nM | potency estimated from few doses (MARK3; [1]): 1250 nM | potency estimated from few doses (PRKACA; [1]): 8.55 nM | potency estimated from few doses (PRKACB; [1]): 18.6 nM | potency estimated from few doses (STK4; [1]): 105 nM

NS(=O)(=O)c1ccc(NC=C2C(=O)Nc3ccc4ncsc4c32)cc1 [GW589933X]
potency estimated from few doses (CDK16; compound concentrations: 100 nM and 1000 nM (sheet 'Samples'), CATDS: 3.8979394521984997E-2): 193 nM | potency estimated from few doses (STK4; compound concentrations: 100 nM and 1000 nM (sheet 'Samples'), CATDS: 3.75205363662858E-2): 208 nM

NS(=O)(=O)c1ccc(N/N=C2\C(=O)Nc3ccc4ncccc4c32)cc1 [GW305178X]
potency estimated from few doses (STK4; compound concentrations: 100 nM and 1000 nM (sheet 'Samples'), CATDS: 4.4831401788358302E-2): 1360 nM

CNc1nccc(-c2ccc3c(N)n[nH]c3c2)n1 [GSK2206003A]
potency estimated from few doses (MARK3; compound concentrations: 100 nM and 1000 nM (sheet 'Samples'), CATDS: 5.1673366030294897E-2): 1410 nM

Cl.Cn1cc(C2=C(c3c4n(c5ccccc35)CCNC4)C(=O)NC2=O)c2ccccc21 [RO0318365-001]
potency estimated from few doses (EPHA5): 1210 nM

NS(=O)(=O)c1ccc(N/C=C2\C(=O)Nc3ccc4ncsc4c32)cc1 [GW297361X]
potency estimated from few doses (CDK16; compound concentrations: 100 nM and 1000 nM (sheet 'Samples'), CATDS: 4.8575287587601497E-2): 557 nM | potency estimated from few doses (STK4; compound concentrations: 100 nM and 1000 nM (sheet 'Samples'), CATDS: 4.6410579301478898E-2): 611 nM

COc1cc[nH]c1/C=C1\C(=O)Nc2ccc(F)c(C#C[C@@H](O)[C@@H](N)[C@@H](C)O)c21 [RO0283120-000]
potency estimated from few doses (CDK16; [1]): 235 nM | potency estimated from few doses (MAPK10; [1]): 654 nM | potency estimated from few doses (MAPK9; [1]): 321 nM | potency estimated from few doses (MARK3; [1]): 528 nM | potency estimated from few doses (STK16; [1]): 1230 nM | potency estimated from few doses (STK4; [1]): 765 nM

CN[C@H](C#Cc1c(F)ccc2c1/C(=C/c1[nH]ccc1OC)C(=O)N2)CO.Cl [RO0283049-001]
potency estimated from few doses (CDK16; compound concentrations: 100 nM and 1000 nM (sheet 'Samples'), CATDS: 4.8469274935302599E-2): 167 nM | potency estimated from few doses (MAPK10; compound concentrations: 100 nM and 1000 nM (sheet 'Samples'), CATDS: 2.5716910898498702E-2): 751 nM | potency estimated from few doses (MAPK9; compound concentrations: 100 nM and 1000 nM (sheet 'Samples'), CATDS: 5.4093082413128303E-2): 135 nM | potency estimated from few doses (STK16; compound concentrations: 100 nM and 1000 nM (sheet 'Samples'), CATDS: 2.2828381206070801E-2): 1110 nM | potency estimated from few doses (STK4; compound concentrations: 100 nM and 1000 nM (sheet 'Samples'), CATDS: 2.6680938989094499E-2): 674 nM

CNCC1CCn2c(c(C3=C(c4cn(C)c5ccccc45)C(=O)NC3=O)c3ccccc32)C1 (stereo not shown) [RO0318676-000]
potency estimated from few doses (CHEK1; compound concentrations: 100 nM and 1000 nM (sheet 'Samples'), CATDS: 3.6585074112693398E-2): 754 nM | potency estimated from few doses (EPHA4): 1680 nM | potency estimated from few doses (EPHB2): 1530 nM | potency estimated from few doses (EPHB4): 973 nM | potency estimated from few doses (TNK2; compound concentrations: 100 nM and 1000 nM (sheet 'Samples'), CATDS: 3.7292246432418498E-2): 715 nM

CC(C)N1CC(=O)N(C)c2cnc(Nc3cccc(S(=O)(=O)CCN4CCOCC4)c3)nc21 [BI00009348]
potency estimated from few doses (STK16; compound concentrations: 100 nM and 1000 nM (sheet 'Samples'), CATDS: 5.8221493759355002E-2): 1180 nM

CN(C)c1ccc2c(c1)/C(=C/Nc1ccc(S(N)(=O)=O)cc1)C(=O)N2 [GW416469X]
potency estimated from few doses (STK4; compound concentrations: 100 nM and 1000 nM (sheet 'Samples'), CATDS: 7.4915408427864094E-2): 1510 nM

O=C(Nc1n[nH]c2nc(-c3ccccc3O)ccc12)C1CC1 [SB-711880]
potency estimated from few doses (AURKA): 286 nM | potency estimated from few doses (CHEK1; [1]): 967 nM | potency estimated from few doses (MARK3; [1]): 1610 nM | potency estimated from few doses (STK4; [1]): 345 nM | potency estimated from few doses (TNK2; [1]): 517 nM

COc1cc[nH]c1/C=C1\C(=O)Nc2ccc([N+](=O)[O-])c(N3CC[C@@H](O)C3)c21 [RO0504985-000]
potency estimated from few doses (CDK16; compound concentrations: 100 nM and 1000 nM (sheet 'Samples'), CATDS: 3.96360486889639E-2): 697 nM | potency estimated from few doses (MAPK10; compound concentrations: 100 nM and 1000 nM (sheet 'Samples'), CATDS: 3.16649097319332E-2): 1540 nM | potency estimated from few doses (MAPK9; compound concentrations: 100 nM and 1000 nM (sheet 'Samples'), CATDS: 2.9417077034867501E-2): 2110 nM | potency estimated from few doses (STK16; compound concentrations: 100 nM and 1000 nM (sheet 'Samples'), CATDS: 3.4591069451125701E-2): 1100 nM

Cl.Cl.NCC(NC(=O)c1cc(-c2ccnc3[nH]ccc23)cs1)c1ccccc1.NCC(NC(=O)c1cc(-c2ccnc3[nH]ccc23)cs1)c1ccccc1 (stereo not shown) [GSK1229959A]
potency estimated from few doses (CAMKK2): 1720 nM | potency estimated from few doses (CDK16; compound concentrations: 100 nM and 1000 nM (sheet 'Samples'), CATDS: 1.6665892971292499E-2): 2280 nM | potency estimated from few doses (PRKACA; compound concentrations: 100 nM and 1000 nM (sheet 'Samples'), CATDS: 5.4700328593155198E-2): 27.5 nM | potency estimated from few doses (PRKACB; compound concentrations: 100 nM and 1000 nM (sheet 'Samples'), CATDS: 4.1114005800974601E-2): 56 nM
